POLH inh – inhibitors of human DNA polymerase eta; actives 1.2% (n = 390,000); recombinant Pol eta, fluorescent DNA replication assay; Q9Y253; Potency, µM (highest dose often 114 µM), for inactives: at the top dose activity change, negative = inhibition, actives largely listed as inhibitors; further: on the % scale 0 is the no-effect control and ±100 the full control effect
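Pol eta (10 nM) was preincubated with compounds for 15 min at room temperature, after which fluorescent replication substrate (50 nM final) was added to start the reaction. Fluorescence was read kinetically at 0 and 10 min.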
POLK inh – inhibitors of human DNA polymerase kappa; purified Pol kappa, fluorescent DNA synthesis assay, 10 min; Potency, µM (titrated, usually from 107 µM), inactives show at the top dose activity, negative = inhibition, actives largely listed as inhibitors; AID 588579; Q9UBT6; actives 0.53% (n = 400,000); further: on the % scale 0 is the no-effect control and ±100 the full control effect
Target sequence (Q9UBT6 whole entry, looked up): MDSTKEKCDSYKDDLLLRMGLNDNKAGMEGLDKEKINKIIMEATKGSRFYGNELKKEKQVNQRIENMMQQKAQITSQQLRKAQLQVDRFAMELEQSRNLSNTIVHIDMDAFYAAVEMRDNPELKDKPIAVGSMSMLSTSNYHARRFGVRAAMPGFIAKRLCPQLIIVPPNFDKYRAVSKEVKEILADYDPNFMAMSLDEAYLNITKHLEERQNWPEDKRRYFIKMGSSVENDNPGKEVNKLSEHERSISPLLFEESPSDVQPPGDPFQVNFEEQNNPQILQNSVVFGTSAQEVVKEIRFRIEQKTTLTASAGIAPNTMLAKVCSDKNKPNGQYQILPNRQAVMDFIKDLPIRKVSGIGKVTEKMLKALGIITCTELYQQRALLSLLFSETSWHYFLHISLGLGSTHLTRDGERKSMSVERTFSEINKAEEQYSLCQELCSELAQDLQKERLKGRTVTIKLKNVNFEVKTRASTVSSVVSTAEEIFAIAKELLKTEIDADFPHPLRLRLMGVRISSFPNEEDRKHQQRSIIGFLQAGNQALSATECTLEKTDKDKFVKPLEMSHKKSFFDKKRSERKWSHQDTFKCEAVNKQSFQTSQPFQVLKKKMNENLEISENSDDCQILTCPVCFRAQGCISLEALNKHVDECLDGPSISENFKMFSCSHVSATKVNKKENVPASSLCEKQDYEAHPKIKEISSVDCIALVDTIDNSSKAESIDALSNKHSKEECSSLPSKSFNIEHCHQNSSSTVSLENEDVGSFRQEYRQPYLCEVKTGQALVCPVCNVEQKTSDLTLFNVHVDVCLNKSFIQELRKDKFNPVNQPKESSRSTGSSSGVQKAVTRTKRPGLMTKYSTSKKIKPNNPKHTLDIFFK
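Pol kappa 10 nM + cpd, 15 min RT; start w/ substrate 50 nM final; fluorescence kinetic read, 0 and 10 min. Neg ctrl: buffer, no enzyme.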
Pol beta inh – blocks human DNA polymerase beta activity; P06746; Pol beta primer extension/strand displacement, fluorescence kinetic; Potency, µM (highest dose often 114 µM), without a hit: at the top dose activity change, negative = inhibition, hits mostly inhibitors; actives 1.3% (n = 340,000); further: on the % scale 0 is the no-effect control and ±100 the full control effect
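Preincubation: enzyme (10 nM) with compound, 15 min, RT. Reaction: substrate added to 50 nM final. Reads: 0 and 10 min. Analysis: normalized, Hill fit.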
TDP1 inh – TDP1 (human) enzyme inhibition | recombinant TDP1, AlphaScreen DNA substrate cleavage | Q9NUW8 | actives 0.28% (n = 350,000) | Potency, µM (highest dose often 130 µM), inactives show at the highest dose activity change, negative = inhibition, most hits filed as inhibitors; further: on the % scale 0 is the no-effect control and ±100 the full control effect; nearly all actives have a fitted effect of over 40% in size
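Signal: AlphaScreen proximity between streptavidin donor and anti-FITC acceptor beads on intact substrate. Reaction: Tdp1 1 nM, substrate 15 nM final, 5 min RT after 15 min compound preincubation.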
POLI inh – blocks human DNA polymerase iota activity; Potency, µM (titrated, usually from 115 µM), without a hit: at the highest dose activity, negative = inhibition, usual class: inhibitors; Q9UNA4; Pol iota fluorescent replication assay, 10 min; actives 1% (n = 390,000)
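Pol iota at 10 nM preincubated 15 min with compounds at room temperature; reaction started with fluorescent substrate, 50 nM final. Fluorescence read kinetically at 0 and 10 min; buffer-only wells as negative control.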
* marks the source's active call; other numbers are inactive results; u = inconclusive; x = no result given; [ ] = remark or other dose. Most compounds without a hit are left out; they make up all but 2.4% or so of the library. The call rests on the fitted dose curve; in most records, active means well fitted curve in the direction sought with a large enough effect; inconclusive means small, poorly fitted or top-dose-only effect, or another doubt; inactive means no such curve, though single readings can be large; an effect the other way counts as inactive or inconclusive. Potency means the concentration at half of the fitted maximal effect.

SMILES	POLH inh	POLK inh	Pol beta inh	TDP1 inh	POLI inh
CCOC(=O)C1CCN(C(=O)Cn2nc(CC)n3c(cc4sccc43)c2=O)CC1	-17.5%	1.0%	3.2%	-2.0%	1.6%
Cc1nc(N2CCN(C)CC2)c2nnn(Cc3ccccc3)c2n1	x	2.1%	x	x	14.5%
COc1ccc(CNC(=O)Cn2ccc3cc(S(=O)(=O)N4CCCCC4)ccc32)cc1OC	-8.1%	-1.0%	5.8%	8.5%	1.8%
CCNC(=S)N/N=C1\C(=O)c2cccc3cccc1c23	0.5%	-1.0%	-3.4%	7.1%	11.7%
Cc1cccc2nc(Cn3c(=O)n(CCCC(=O)NCc4ccco4)c(=O)c4ccccc43)cc(=O)n12	u	0.0%	22.4µM*	7.9%	u
Cc1cc(N/N=C/c2ccc(O)cc2)c2cccc(C)c2n1	u	-24.2%	25.1µM*	4.1%	-24.2%
O=C(O)c1cc(NCc2cc(O)ccc2O)ccc1O	x	50.1µM*	x	u	17.8µM*
CCCCCCCCN1[C@@H](CC(C)=O)c2ccc(/C=C/C(C)=O)cc2S1(=O)=O	x	13.7%	x	x	u
CCN(c1cc(C)cc(C)c1)S(=O)(=O)c1nnc(NC(=O)c2cccs2)s1	89.1µM*	-16.4%	-27.6%	2.6%	24.9%
CC(C)=C1C(=O)NN(c2ccc(F)c(Cl)c2)C1=O	-7.5%	25.1µM*	u	2.9%	u
COc1ccc(C)cc1Nc1ncnc2c1c(-c1ccccc1)cn2-c1ccc(C)cc1	-15.3%	-2.6%[60.1 µM]	-1.5%	10.4%	-8.7%
CC(C)=CCOc1ccc(/C=C/C(=O)c2ccc(OCC=C(C)C)cc2OCC(=O)O)cc1	x	u	x	3.1%	x
CSc1cccc(NC(=O)C2CCN(S(=O)(=O)c3ccc4c(c3)CCCN4C(=O)C3CCC3)CC2)c1	-14.0%	-6.4%[60.1 µM]	33.8%	0.0%	22.0%
O=C(O)c1cc(NS(=O)(=O)c2ccc(NC3CCCCC3)c([N+](=O)[O-])c2)cc(C(=O)O)c1	44.7µM*	-41.4%	2.8%	0.0%	-23.3%
COc1ccc(CCNC(=O)CCCCn2c(=O)c3ccccc3n(Cc3cc(C)ccc3C)c2=O)cc1OC	-3.8%	-4.7%	6.4%	3.6%	79.4µM*
COc1cc(/C=C2/C(=N)N3C(=NC2=O)SN=C3S(C)(=O)=O)ccc1OC(=O)c1ccco1	50.1µM*	-19.1%	-7.8%	-3.1%	u
Cc1ccccc1Nc1nn2c(=O)c3ccccc3nc2s1	-10.6%	3.7%	25.9%	3.1%	-14.6%
Cc1c(C(=O)NCc2ccc(N(C)C)cc2)oc2c1-c1nn(Cc3cccc(Cl)c3)cc1CC2	3.0%	6.3%	u	2.6%	18.0%
COC(=O)[C@@H]1C[C@@]2(Br)c3ccccc3N(S(=O)(=O)c3ccccc3)[C@H]2N1C(=O)OC	-16.7%	-1.1%	x	x	89.1µM*
O=c1c2ccccc2oc2cc(OCc3cccc(F)c3)cc(O)c12	-1.0%	u	22.4µM*	x	u
COc1ccc(/C=C2\SC(=S)N(NC(=O)c3ccncc3)C2=O)cc1OC	x	x	29.2%	1.2%	x
COc1ccccc1NC(=O)CN1C(=O)CC(c2ccc(C)c(C)c2)=Nc2ccccc21	-1.7%	22.0%	u	11.0%	1.3%
COc1ccc2nc(NNC(=O)c3cc(=O)c4ccccc4o3)sc2c1	79.4µM*	11.0%	u	x	-6.3%
O=C(N/N=C/c1c(Cl)cccc1Cl)c1ccc(-n2cnnn2)cc1	-19.9%	2.4%	x	56.2µM*	31.5%
CCOc1cc(C(=O)Nc2cc(C)ccn2)cc(OCC)c1OCC	-6.6%	-7.0%	5.5%	1.9%	4.6%
SMILES	POLH inh	POLK inh	Pol beta inh	TDP1 inh	POLI inh
Cc1cccc(NC(=O)Cn2nnc(-c3nc(-c4ccncc4)no3)c2N)c1	x	3.1%	56.2µM*	2.8%	20.5%
Cc1ccccc1-c1cc(C(=O)N2CCCC2)c2ccccc2n1	u	u	u	3.3%	25.1µM*
Cc1c(CCC(=O)O)c(=O)oc2cc3occ(-c4ccc(Cl)cc4)c3cc12	22.4µM*	-7.0%	u	x	u
CCCCn1c(N)c(N(CC(C)C)C(=O)c2cc(-c3ccco3)nc3ccccc23)c(=O)[nH]c1=O	28.2µM*	u	x	x	39.8µM*
O=S(=O)(N/N=C1/CC(c2ccccc2)Oc2ccccc21)c1ccccc1 (centres undefined)	-25.5%	-11.1%	x	x	-14.8%
Cc1ccc(NC(=O)C(C)OC(=O)c2ccc(Cl)nc2)cc1S(=O)(=O)N1CCOCC1 (centres undefined)	20µM*	-15.2%	x	x	u
